# Data reported in PubChem BioAssay.
# Calls of active or inactive are those of the source.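 How the source made its calls, unless noted: active means compounds lowering colon cancer cell viability after pretreatment blocking the GSK3B kinase; inactive means the rest.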
# Key:
# [1] = stimulators of nuclear beta-catenin in C2C12, primary screen, imaging, WNT3A-conditioned medium, mouse C2C12, NPC library (AID 1117326; in the data active means nuclear beta-catenin stimulation mostly above about 4.2%, no sharp cut-off; inactive means mostly below about 10%; further: reference of the scale not given here); settings: stronger effect = higher value
# [2] = stimulators of insulin release from INS-1E, primary screen, cell-based, 5 mM glucose, NPC library (AID 1117329;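 active means compound raises insulin release from rat beta cells at 5 mM glucose, no numeric limit stated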; further: reference of the scale not given here); settings: rat INS-1E insulin secretion, at 10 µM, stronger effect = higher value
# [3] = growth inhibition of GSK3B-pretreated HCT116 cells – cell-based, CellTiter-Glo, 0.2 to 20 µM (AID 1117336); settings: HCT116 viability after GSK3B inhibitor, at 20 µM, stronger effect = higher value
# [4] = inhibition of endothelial tube formation, primary screen, imaging, VEGF stimulated, CD31 staining, tube area, NPC library (AID 1117340;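 active means compound that reduces growth-factor-driven endothelial tube area in a mixed cell culture, no cutoff stated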); settings: VEGF-stimulated ADSC/ECFC co-culture, at 10 µM, stronger effect = higher value
# [5] = glucagon-like peptide 1 release enhancers, primary assay, NCI-H716 cell line, NPC library (AID 1117341;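 active means compound raises GLP1 secretion from the human gut endocrine cells, with no numeric limit stated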; further: reference of the scale not given here); settings: NCI-H716 cells, at 10 µM, stronger effect = higher value
# [6] = HCT116 colon cancer cell growth inhibition, primary screen, CellTiter-Glo luminescence, NPC library (AID 1117342;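 active means compounds that lower survival of HCT116 colon cancer cells in the luminescence readout, no numeric limit stated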); settings: at 20 µM (top of the series)
# [7] = CellTiter-Glo luminescent readout of SW480 viability loss, NPC library primary (AID 1117343;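 active means compounds that lower viability of the colon cancer cells in the luminescence readout, with no numeric limit stated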); settings: CellTiter-Glo luminescence; at 20 µM (top of the series)
# [8] = decreased DLD-1 cellular survival, CellTiter-Glo luminescent readout, NPC compound collection, primary HTS (AID 1117346;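 active means compounds that lower survival of DLD-1 colon cancer cells in the luminescence readout, no cutoff given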); settings: DLD-1 viability, CellTiter-Glo luminescence; at 20 µM (top of the series)
SMILES,nuclear beta-catenin stimulation ([1]; at 10 µM),"nuclear beta-catenin stimulation ([1]; stimulation, at 2 µM) [%]",insulin secretion stimulation [2],viability decrease [3],tube area decrease [4],GLP1 secretion stimulation [5],inhibition of viability [6],viability decrease (inhibition) [7],viability decrease (inhibition) [8]
COc1cc2[nH]c(=O)[nH]c(=O)c2cc1OC,0.1% (inactive),1.1,-1.8% (inactive),6.35% (inactive),-8.3% (inactive),3.1% (inactive),-1.4% (inactive),47.6% (inactive),0.05% (inactive)
CN1CC(=O)NC1=N,-0.7% (inactive),1.5,4.1% (inactive),-24% (inactive),21.3% (inactive),0.9% (inactive),-3.43% (inactive),-155% (inactive),-6.6% (inactive)
CCN(CC)CCOc1ccccc1C(=O)CCc1ccccc1,-0.8% (inactive),-1.7,70% (active),14.5% (inactive),0.9% (inactive),5.2% (inactive),61.9% (active),50.7% (active),23.2% (inactive)
CC(=O)Oc1ccc(C2(c3ccc(OC(C)=O)cc3)C(=O)Nc3ccccc32)cc1,1.7% (inactive),0.9,-2.1% (inactive),32.6% (inactive),51.8% (active),4% (inactive),39% (inactive),15.8% (inactive),49.1% (inactive)
CCN(CC)CCSC(=O)C(c1ccccc1)c1ccccc1,7.2% (inactive),2.8,15.8% (inactive),6.7% (inactive),3.2% (inactive),9.6% (inactive),1% (inactive),5.1% (inactive),1.5% (inactive)
CC(=O)Oc1ccc(C2(c3ccc(OC(C)=O)cc3)Oc3ccccc3NC2=O)cc1,54.6% (active),9.3,19.9% (inactive),91.8% (active),106% (active),1.6% (inactive),83.3% (active),60.2% (active),52.2% (active)
NCCNc1ccc(NCCN)c2c1C(=O)c1ccncc1C2=O,22.6% (inactive),8.9,-0.4% (inactive),67.3% (active),91.4% (active),-4.8% (inactive),47% (inactive),1.2% (inactive),14.7% (inactive)
CCCN(CCC)C(=O)C(CCC(=O)OCCCN1CCN(CCOC(=O)Cc2c(C)n(C(=O)c3ccc(Cl)cc3)c3ccc(OC)cc23)CC1)NC(=O)c1ccccc1 (configuration not stated),51% (active),-0.4,0.4% (inactive),113% (active),25.9% (inactive),3.5% (inactive),113% (active),120% (active),93.3% (active)
NS(=O)(=O)c1ccc(Cl)c(S(N)(=O)=O)c1,-2.3% (inactive),-1,-1.3% (inactive),-4.9% (inactive),12.2% (inactive),-0.9% (inactive),-6% (inactive),-5.6% (inactive),-7.1% (inactive)
CC(C)C[C@H](NC(=O)CNC(=O)[C@H](Cc1ccc(O)cc1)NC(=O)[C@H](CO)NC(=O)[C@H](Cc1c[nH]c2ccccc12)NC(=O)[C@H](Cc1cnc[nH]1)NC(=O)[C@@H]1CCC(=O)N1)C(=O)N[C@@H](CCCN=C(N)N)C(=O)N1CCC[C@H]1C(=O)NCC(N)=O (stereo in doubt),-1% (inactive),-0.5,-0.4% (inactive),0.3% (inactive),19.8% (inactive),6% (inactive),6.7% (active),11.3% (inactive),-1.2% (inactive)
CCN(CC)CC(=O)Nc1c(C)cccc1C(=O)OC,0% (inactive),0.3,0.7% (inactive),-3% (inactive),27.1% (inactive),4.8% (inactive),-7.9% (inactive),-13.2% (inactive),-17.2% (inactive)
N=C(N)n1cccn1,0.3% (inactive),0,9.4% (inactive),-5.8% (inactive),4.7% (inactive),-3.7% (inactive),6.5% (inactive),16.1% (inactive),-2.6% (inactive)
CCn1ccc(NS(=O)(=O)c2ccc(N)cc2)nc1=O,1.9% (inactive),1.4,3.4% (inactive),-22.1% (inactive),11.6% (inactive),2.7% (inactive),-54.2% (inactive),-2.8% (inactive),-26.4% (inactive)
CC(=O)N1C[C@H](O)C[C@H]1C(=O)O,0.5% (inactive),-0.3,-0.3% (inactive),-2.7% (inactive),-1.7% (inactive),-0.9% (inactive),7.13% (inactive),8.1% (inactive),4% (inactive)
Cc1ccc(S(=O)(=O)NC(=O)NC2CCCC2)cc1,0.2% (inactive),0.6,15.2% (inactive),-1.25% (inactive),-10.7% (inactive),-0.4% (inactive),-18.5% (inactive),44.9% (inactive),9.95% (inactive)
C[C@H](CCC(=O)O)[C@H]1CC[C@H]2[C@@H]3CC[C@@H]4C[C@H](O)CC[C@]4(C)[C@@H]3C[C@H](O)[C@]12C,-0.7% (inactive),-1.1,1% (inactive),37.6% (inactive),0% (inactive),-5% (inactive),57% (active),35.7% (inactive),9.8% (active)
CCCCCCCCCCCCCCCC[n+]1ccccc1,-2.9% (inactive),5.4,46% (active),56% (active),104% (active),72.8% (active),112% (active),112% (active),60.9% (active)
C/C=C/c1ccc(O)c(OC)c1,9.7% (inactive),0.5,-0.1% (inactive),2.5% (inactive),-5.2% (inactive),-3.8% (inactive),8.25% (inactive),51.6% (active),18.6% (inactive)
O=C(O)c1ccccn1,1.7% (inactive),0.9,-0.2% (inactive),31.1% (inactive),-6.5% (inactive),1.3% (inactive),-1.6% (inactive),10.7% (inactive),22% (inactive)
CCOC(=O)c1ccc(O)c(O)c1,4.9% (inactive),3.4,4% (inactive),88.4% (active),24% (inactive),-0.3% (inactive),63.9% (active),77.7% (active),56.4% (active)
CN1[C@@H]2CC[C@H]1CC(NC(=O)n1c(=O)[nH]c3ccccc31)C2 (some centres not stated),1.7% (inactive),1,0.4% (inactive),-2.9% (inactive),-4.6% (inactive),2.8% (inactive),23.7% (inactive),5.3% (inactive),-7.7% (inactive)
Nc1c(I)cc(I)c(C(=O)N(CCC(=O)O)c2ccccc2)c1I,1.2% (inactive),-0.2,1.9% (inactive),-9.8% (inactive),-5.2% (inactive),-5.3% (inactive),-9.4% (inactive),7.8% (active),-9.8% (inactive)
CC(=O)N/N=C/c1ccc([N+](=O)[O-])o1,9.9% (inactive),-0.2,-3.3% (inactive),16.4% (inactive),20.9% (inactive),5.7% (inactive),9% (inactive),104% (active),80.5% (active)
O=C(O)Cc1cn(-c2ccccc2)nc1-c1ccc(Cl)cc1,8.7% (inactive),1.2,0.6% (inactive),20.4% (inactive),-3.1% (inactive),-0.7% (inactive),16.8% (inactive),16.1% (active),7.8% (inactive)
Cc1cccc(OCC(O)CNC(C)(C)C)c1C (configuration not stated),-0.4% (inactive),0.2,1% (inactive),-0.4% (inactive),18.2% (inactive),-1% (inactive),23.8% (inactive),24.5% (inactive),8.8% (inactive)
CCCCCCCCCCCCSCCOCCO,0.7% (inactive),2,-1.7% (inactive),9.65% (inactive),6.6% (inactive),1.9% (inactive),-38.8% (inactive),122% (active),94.7% (active)
CCOC(=O)Cn1cccc1-c1nc(-c2ccc(OC)cc2)c(-c2ccc(OC)cc2)s1,-0.6% (inactive),-1.4,1.9% (inactive),35.5% (inactive),6.7% (inactive),-0.1% (inactive),46% (inactive),88.2% (active),77.5% (active)
Cc1cccc(C)c1NC(=O)CN(CC(=O)O)CC(=O)O,0.4% (inactive),0.2,-2.1% (inactive),-0.05% (inactive),-22.7% (inactive),1.6% (inactive),2.2% (inactive),43.5% (inactive),8.9% (inactive)
